# Bioassay records (PubChem BioAssay)
# JMJD2E inh: qHTS Assay for Inhibitors of Human Jumonji Domain Containing 2E (JMJD2E); JMJD2E catalytic domain, FDH-coupled NADH fluorescence (FDH is formaldehyde dehydrogenase); Potency, µM (highest dose often 57.1 µM), for the others: top-dose activity change, negative = inhibition, hits mostly inhibitors; Lysine-specific demethylase 4E (Homo sapiens), B2RXH2; actives 1.6% (n = 230,000); AID 2147, 2009; active = well fitted inhibition curve with a large enough effect, not every such curve was filed as active; inconclusive = small, poorly fitted or top-dose-only effect, or another doubt; inactive = no such curve, though single readings can be large or run the other way;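 note: potency is the fitted concentration of half-maximal effect; 0% = wells with enzyme and -100% = buffer wells without enzyme; nearly all actives have a fitted effect of over 50% in size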
# Target sequence (B2RXH2 1-337 limits assumed): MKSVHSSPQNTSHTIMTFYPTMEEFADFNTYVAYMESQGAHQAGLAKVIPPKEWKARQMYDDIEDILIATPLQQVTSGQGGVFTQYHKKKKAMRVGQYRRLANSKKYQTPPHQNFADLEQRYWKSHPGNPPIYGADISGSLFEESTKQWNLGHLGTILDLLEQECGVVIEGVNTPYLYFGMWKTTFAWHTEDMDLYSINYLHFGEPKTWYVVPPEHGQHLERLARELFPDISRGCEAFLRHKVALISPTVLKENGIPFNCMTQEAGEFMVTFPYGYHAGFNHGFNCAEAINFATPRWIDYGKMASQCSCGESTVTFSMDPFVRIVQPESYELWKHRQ
# G9a inh: qHTS Assay for Inhibitors of Histone Lysine Methyltransferase G9a | G9a H3K9 monomethylation, AlphaScreen, 2 h | Potency, µM (doses to about 102 µM), for inactives: at the highest dose activity, negative = inhibition, most hits filed as inhibitors | actives 8.8% (n = 350,000); note: potency is the fitted concentration of half-maximal effect; % is set by controls: 0 for no effect and ±100 for the full control effect; nearly all actives have a fitted effect of over 75% in size
#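 Chemiluminescent proximity detection of H3K9 monomethylation, read after 10 min bead incubation in the dark. Reaction: 20 nM G9a, 500 nM biotin-H3K9 peptide, 20 uM SAM cofactor, 2 h, room temperature, following 15 min enzyme-compound preincubation.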
# ALDH1A1 block: qHTS Assay for Inhibitors of Aldehyde Dehydrogenase 1 (ALDH1A1) | Purified ALDH1A1, NADH fluorescence, propionaldehyde substrate | AID 1030, 2008 | Potency, µM (doses to about 75.3 µM), without a hit: top-dose activity, negative = inhibition, usual class: inhibitors | actives 7.3% (n = 220,000) | Aldehyde dehydrogenase 1A1 (Homo sapiens), P00352; active = well fitted inhibition curve with a large enough effect, not every such curve was filed as active; inconclusive = small, poorly fitted or top-dose-only effect, or another doubt; inactive = no such curve, though single readings can be large or run the other way;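 note: potency is the fitted concentration of half-maximal effect; plate controls were no enzyme wells and a reference inhibitor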
# Sfp inh: qHTS Assay for Inhibitors of Bacillus subtilis Sfp phosphopantetheinyl transferase (PPTase) | 4'-phosphopantetheinyl transferase ffp (Bacillus subtilis), Q9F4F7 | Biochemical Sfp PPTase activity, qHTS | Potency, µM, for the others: largest response in the series, negative = inhibition, most hits filed as inhibitors | actives 3.5% (n = 310,000);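 note: the enzyme is Sfp with the accession as filed and its product quenches rhodamine fluorescence; potency is the fitted concentration of half-maximal effect; 0% = enzyme reaction without inhibitor and -100% = no enzyme wells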
#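 Sfp 15 nM + cpd, 15 min RT; start w/ rhodamine-CoA 5 uM, BHQ-2-YbbR 12.5 uM (final); 50 mM Hepes pH 7.6, 10 mM MgCl2, 0.01% NP-40, 0.01% BSA; read 525/598 nm at 0 and 30 min.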
# miR-21 act: qHTS Assay for Modulators of miRNAs and/orActivators of miR-21; Potency, µM (doses to about 38.3 µM), without a hit: top-dose activity change, positive = activation, usual class: activators; HeLa miR-21 FLuc reporter, luciferase, 48 h; 340,000 tested, under 10 active;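 note: % of control where 0% means no effect; miR-21 action dims this reporter so a rising signal means less miR-21 action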
#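 Compounds were titrated across several concentrations (up to approximately 40 uM) and incubated 48 hours with HeLa miR-21-FLuc reporter cells (miR-21 target sequence downstream of FLuc, endogenous miR-21). Readout was firefly luciferase luminescence after lytic detection reagent.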
# Lamin A splicing: qHTS Assay for Modulators of Lamin A Splicing; HeLa LMNA splicing GFP/RFP minigene ratio, 48 h; Potency, µM (highest dose often 46.1 µM), inactives show at the highest dose ratio change, negative = inhibition, actives largely listed as inhibitors; actives 0.01% (n = 200,000); AID 1487, 2009; active = well fitted inhibition curve with a large enough effect in the signal ratio, with a control signal flat, not every such curve was filed as active; inconclusive = small, poorly fitted or top-dose-only effect, or effect the other way, or a change in a side signal; the % refers to the signal ratio; note: potency is the fitted concentration of half-maximal effect; % is set by controls: 0 for no effect and ±100 for the full control effect
#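 S3 HeLa cells stably expressing lamin A-EGFP splicing minigene plus DsRed2, 600 cells/well, 48 h compound exposure at 37C. Laser-scanning cytometry; analysed as GFP (500-530 nm)/RFP (575-640 nm) total intensity ratio; 0.5% DMSO vehicle.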
# * hit, by the source's call; ? = inconclusive; . = not tested or not shown; [ ] = remark or other dose. Rows were chosen to be rich in hits. Some 13% of all compounds tested hit in one or more screens of this group. Unless noted, calls come from the whole dose curve; as a rule, active = well fitted curve in the direction sought with a large enough effect; inconclusive = small, poorly fitted or top-dose-only effect, or another doubt; inactive = no such curve, though single readings can be large; an effect the other way counts as inactive or inconclusive.
SMILES,JMJD2E inh,G9a inh,ALDH1A1 block,Sfp inh,miR-21 act,Lamin A splicing
Cc1ccc(S(=O)(=O)NC(=O)Nc2c(C)n(C)n(-c3ccccc3)c2=O)cc1,2%,-9%,2%,5%,-5%,-5%
NC(=O)C1CCN(C(=O)CCCCCn2c(=O)[nH]c3ccsc3c2=O)CC1,?,-9%[59 µM],?,-5%,-6%,5%
CC(C)c1cc(CNC(=O)CC2C(=O)NCCN2CC2CCCCC2)on1 (stereo not drawn),-24%,50µM*,?,7%,-1%,?
COc1cc(/C=C(\C#N)c2nc3ccccc3[nH]2)cc(Cl)c1OCc1ccccc1Cl,.,11%[59 µM],.,.,-3%,.
CCNc1nc(NCC)nc(N(C#N)CCOc2ccccc2)n1,-4%,.,?,7%,-14%,.
CC1(C(=O)NC2CCCCC2)Cc2ccccc2C(=O)N1Cc1ccccc1Cl (stereo not drawn),.,11%[59 µM],.,.,-8%,.
c1ccc(Cc2nnc3sc(C4COc5ccccc5O4)nn23)cc1 (stereo not drawn),-2%,10µM*,25µM*,?,-10%,-13%
COc1ccccc1NC(=O)N(C1CCCC1)C1CCN(C(C)=O)CC1,-4%,40µM*,11%,-13%,-1%,-13%
CCOc1ccc(C2CC(=O)Nc3c2c(=O)[nH]c2ncnn32)cc1 (stereo not drawn),.,?,.,.,0%,.
CN(C)CCCN(C(=O)c1cc(-c2cccs2)nc2ccccc12)c1nc2ccc(F)cc2s1,.,?,.,50µM*,?,.
CCOc1ccc(NC(=O)CN(C)S(=O)(=O)c2ccc3[nH]c4c(c3c2)CCCC4)cc1,.,10µM*,.,.,28%,?
Cc1ccc(S(=O)(=O)c2nc(S(C)(=O)=O)sc2N2CCC(C)CC2)cc1,.,35µM*,.,-20%,1%,.
CS(=O)(=O)c1ccccc1C(=O)NC1CCCc2ccccc21 (stereo not drawn),-9%,-8%[0.0925 µM],8%,10%,2%,?
CCOc1c(O)ccc(/C=C2\SC(=S)NC2=O)c1[N+](=O)[O-],-4%,14µM*,?,11µM*,-35%,?
CC(=O)Nc1ccc(-c2csc(Nc3ncccn3)n2)cc1,4%,4%,6%,15%,-56%,12%[46 µM]
C=CCn1c(=S)[nH]c2ccccc2c1=O,5%,?,-1%,7%,-4%,-3%
c1ccc2oc(-c3ccn[nH]3)cc2c1,-3%,.,.,-9%,-59%,.
NC(=O)c1ccccc1NC(=O)Cn1nc(Cc2cccnc2)c2ccccc2c1=O,.,?,.,.,-5%,.
COc1cc(OC)c(NC(=O)NC(C)c2c(-n3cccc3)sc(C)c2C)cc1Cl (stereo not drawn),.,-35%[59 µM],.,.,10%,.
COc1cccc(Nc2nc(NCCO)c3ccccc3n2)c1,?,?,15%,20µM*,21%,-9%
Cc1ccc(C(=O)c2oc3ccccc3c2NC(=O)c2cc(-c3ccc(Cl)cc3)on2)cc1,.,?,.,.,-6%,30%[46 µM]
CC(C)C(=O)NS(=O)(=O)c1ccc(NS(C)(=O)=O)cc1,-2%,6%[59 µM],.,19%,-6%,.
CCN1CCOC(=O)C1CC(=O)Nc1ccc(C(C)=O)cc1 (stereo not drawn),.,3.2µM*,.,.,-44%,.
O=C(Cn1cnc2c(nnn2Cc2ccc(F)cc2)c1=O)Nc1ccc2c(c1)OCCO2,.,16%[59 µM],.,-12%,0%,.
Cc1ccc(-c2nc(CCNC(=O)C(=O)Nc3c(C)cccc3C)cs2)cc1,.,18%[59 µM],.,.,-3%,?
COc1cccc(-c2nc(CS(=O)CC(=O)NCc3ccccc3Cl)c(C)o2)c1 (stereo not drawn),?,35µM*,?,?,-25%,-4%
Cc1cc(C)nc(N/N=C/C2=C(N3CCOCC3)C(=C\c3ccc(Cl)cc3)/CC2)n1,?,?,16µM*,-29%,0%,?
